Assay outcomes from PubChem BioAssay.
Rows were chosen to be rich in hits. Some 4.8% of all compounds tested hit in one or more screens of this group.
ssDAF12 agonist: activates DAF-12 receptor from parasite S. stercoralis. HEK293 ssDAF-12/GRIP1 lit1-tk-luc reporter, luminescence; % of 3 µM dafachronic acid response. activation, % at 6.8 µM. actives 1% (n = 370,000);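 active = activation above the mean over all tested compounds plus 3 SD, cut at about 0.9% in these data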;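 note: 0% = DMSO-only wells and 100% = 3 µM delta7-dafachronic acid wells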
DAX1 inh-1: inhibitors of human orphan nuclear receptor DAX1 (NR0B1) | P51843 | HEK293 Gal4-DAX1 luciferase reporter, luminescence | inhibition, % at 6.75 µM | actives 0.99% (n = 340,000) | AID 504766;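 active = inhibition above the mean over all tested compounds plus 3 SD, cut at about 4.2% in these data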;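 note: 0% = DAX1-transfected cells with DMSO and 100% = empty-vector control cells with DMSO; inhibition shows as a rise in luminescence from relieved DAX1 repression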
Target sequence (P51843 207-470 limits assumed): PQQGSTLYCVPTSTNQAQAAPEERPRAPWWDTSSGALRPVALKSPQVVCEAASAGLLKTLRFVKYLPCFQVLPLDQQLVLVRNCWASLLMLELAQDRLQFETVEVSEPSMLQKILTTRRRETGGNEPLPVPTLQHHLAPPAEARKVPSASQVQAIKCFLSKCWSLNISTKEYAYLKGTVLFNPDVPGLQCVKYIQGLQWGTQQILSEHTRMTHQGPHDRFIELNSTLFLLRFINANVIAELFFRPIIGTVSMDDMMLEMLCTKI
SMARCA2 activ: activators of SMARCA2 function; MG213 cells, MMTV-luciferase reporter, dexamethasone, overnight; activation, % at 9.1 µM; actives 1% (n = 370,000); AID 652017; in the data active = activation above about 7.8%;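 note: 0% = vehicle wells and 100% = reference activator wells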
hgDAF-12 ag: hgDAF-12 agonism, primary luciferase screen; HEK293 GAL4-hgDAF12 UAS-luciferase reporter, agonist luminescence; normalized to butyrate control; activation, % at 6.8 µM; actives 1.8% (n = 370,000);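 active = activation above a cutoff set at the mean of all screened compounds plus 3 SD, cut at about 10% in these data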;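 note: 0% = DMSO wells and 100% = sodium butyrate wells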
DAX1 inh-2: inhibitors of DAX1 repression of SF-1 activated StAR promoter; HEK293T StAR-luciferase reporter, SF-1/DAX-1 repression relief; inhibition, % at 6.8 µM; actives 1.1% (n = 370,000);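 active = inhibition above the mean over all tested compounds plus 3 SD, cut at about 3.6% in these data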;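 note: 0% = DAX-1 cells with DMSO and 100% = cells lacking DAX-1 with DMSO; higher inhibition means more luminescence from relief of DAX-1 repression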
hcDAF-12 act: activates DAF-12 receptor from parasite H. contortus; AID 652067; HEK293 hcDAF-12 lit1-tk-luc reporter, luminescence; 0% DMSO, 100% Δ7-dafachronic acid; actives 1.4% (n = 370,000); activation, % at 6.8 µM;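 active = activation above the mean of all tested compounds plus 3 SD, cut at about 5.5% in these data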;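 note: 100% = response to 3 µM Δ7-dafachronic acid high control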
* = called active by the depositor; · = no result given.

SMILES	ssDAF12 agonist	DAX1 inh-1	SMARCA2 activ	hgDAF-12 ag	DAX1 inh-2	hcDAF-12 act
O=C(CCC(=O)N1CCN(C2c3ccccc3-c3ccccc32)CC1)Nc1nnc(C(F)(F)F)s1	-1	·	-3	1	1	-1
C=CC(=O)NC1CCCCN(CC)C1=O (stereo not drawn)	-1	·	0	-2	0	-2
CCc1ccccc1NC(=O)c1ccc(NCCc2ccccc2)c([N+](=O)[O-])c1	-1	4.4*	-2	0	1	-2
O=C(CCc1ccccc1)Nc1ccc(S(=O)(=O)Nc2nccs2)cc1	0	-1	-2	2	0	6.3*
Oc1csc(Cc2nc(-c3ccc4ccccc4c3)cs2)n1	1.1*	3	6	6	3	6.3*
c1ccc(-c2nc3ccccc3[nH]2)nc1	1.3*	1	3	10	3	5
O=[N+]([O-])c1cccc(N=Cc2sc3ccccc3c2O)c1	-1	·	1	1	1	1
CC(/C=C/C=C/c1ccccc1)=N/NC(=O)c1ccc2c(c1)OCCO2	1.2*	0	5	4	1	3
Cc1ccc(F)cc1C(=O)N1CCCC(c2cc(C(=O)NCc3ccccc3)no2)C1 (stereo not drawn)	-1	·	-4	2	4.0*	-1
Cc1ccc(-n2c(SCC(=O)c3ccc(-c4ccccc4)cc3)nnc2-c2ccc(C(C)(C)C)cc2)cc1	-2	·	-3	6	0	1
COc1cc(NC(=O)C2CCCN2S(=O)(=O)c2cccc3cccnc23)cc(OC)c1OC (stereo not drawn)	-1	4.6*	-2	0	0	-1
COC(=O)C1=C(C)N(C)C(=NCc2ccc(C(F)(F)F)cc2)NC1c1cccc(Cl)c1 (stereo not drawn)	0	·	-3	0	0	-1
COc1ccc(C)cc1-n1nnnc1SCc1nc2ccccc2s1	1.2*	0	3	6	1	5.9*
Cc1[nH]c2ccccc2c1CCN(Cc1cccs1)C(=O)Nc1cccc2c1OCO2	0	·	-3	11*	1	5
CCN(CC)c1ccc(C(=O)Nc2ccccc2)cc1[N+](=O)[O-]	0	0	7	12*	0	0
O=C1c2ccccc2NC(c2ccco2)N1O (stereo not drawn)	-1	4.4*	-2	0	0	0
COC(=O)[C@]1(C#N)CC(=O)N(CC(C)C)[C@@H]1c1ccccc1	-1	·	-1	-1	0	3
Cc1ccc(Cc2nc(-c3ccccn3)no2)cc1	0	2	8	13*	3	3
Cc1ccc(-n2c(SCC(=O)N/N=C/C=C\c3ccccc3[N+](=O)[O-])nnc2-c2ccccc2)cc1	-1	·	0	-4	1	2
Nc1nnc(CC(=O)N/N=C/c2ccc(-c3ccc(F)cc3)o2)s1	-2	·	-3	-1	0	-2
Cn1cc(C(=O)N2CCc3ccccc32)cn1	1.2*	2	1	5	2	6.5*
Cc1ccc(-c2cc(C(=O)NN=Cc3sccc3C)[nH]n2)cc1C	-2	·	-5	0	0	4
CCOC(=O)c1ccc(N/C=C/C(=O)c2ccc(OC)cc2)cc1	-1	3	-1	0	1	-1
O=C(Cn1ncc(N2CCCC2)c(Cl)c1=O)c1ccc(Cl)cc1	1.6*	4	-1	4	2	1
Cc1ccc(NC(=O)c2ccc3c(c2)OCCO3)cc1C	0	-2	2	10	2	4
SMILES	ssDAF12 agonist	DAX1 inh-1	SMARCA2 activ	hgDAF-12 ag	DAX1 inh-2	hcDAF-12 act
O=C(CSc1nnc(-c2cccnc2)n1-c1ccc(Cl)cc1)Nc1cccc2ccccc12	-1	·	-5	-3	-1	0
C=CCCC(=O)N1CCC(C(=O)NCC2COc3ccccc3O2)CC1 (stereo not drawn)	0	·	1	6	1	-3
Cc1cc(NC(=O)c2cc(-c3ccccc3C)nc3ccccc23)no1	0	0	-2	-2	0	5
O=C(C=Cc1cccc(O)c1)c1ccccc1O	-1	0	-2	12*	0	3
O=C(/C=C/c1ccc(OC2CSC2)cc1)c1ccccc1	0	0	4	0	0	1
COc1ccc(-c2noc(-c3ccccc3Cl)n2)cc1OC	-1	5.1*	5	7	3	2
CC(C)(C)OC(=O)NCc1cc2c(cc1/C=C/S(=O)(=O)NC1CCCC1)OCO2	-1	·	0	1	-1	-4
O=C(/C=C/c1ccc(O)c(O)c1)c1ccccc1O	0	0	7	9	1	1
CCOC(=O)c1c(N/N=C/c2cccnc2)n[nH]c1C	-1	5.3*	-2	3	0	0
CCc1ccc(Nc2nnc(SCC(=O)NCCN3C(=O)CSC3=O)s2)cc1	0	-1	4	12*	1	2
CC(Oc1ccccc1)C(=O)N1CCCc2ccccc21 (stereo not drawn)	-1	-1	-2	-2	-1	1
c1ccc(Cc2cnc(N3CCN(Cc4ccc5c(c4)OCCO5)CC3)nc2)cc1	0	·	-8	-3	1	-1
Cc1ccnc(NC(=O)CCCNC(=O)c2ccc(Cl)cc2)c1	0	1	2	8	4.0*	1
O=C(/C=C/Nc1ccccc1)c1ccccc1	1	2	5	11*	3.8*	6.5*
Cc1cccc(-c2noc(-c3ccoc3C)n2)c1	0	1	3	5	1	0
Cc1ccccc1N1CC(O)(c2cccs2)[N+]2=C1CCCC2 (stereo not drawn)	1.8*	0	2	0	-1	0
CC(=O)c1cccc(Nc2c([N+](=O)[O-])c(=O)oc3ccccc23)c1	-1	2	-2	-1	0	2
CN[C@H]1C[C@H]2c3[nH]c4cccc(-c5ccc6c(c5)OCO6)c4c3CCN2C[C@H]1[C@H](C)O	-2	·	1	1	0	-1
C=CCn1c(Br)nc2c1c(=O)[nH]c(=O)n2C	-1	2	-1	2	0	-1
CCOC(=O)C1(Cc2ccccc2C)CCCN(Cc2cc(OC)c(O)c(OC)c2)C1 (stereo not drawn)	-1	-2	-4	-2	1	0
